Test results from the supplement of paper PMC6555819.

Key:
Assay in all cases: PBM binding z-score (relative to random genomic background probes); higher = stronger binding; sequences stand for … in GC…GCGATTGACAGCGTAGAATGAAGG
[1] = test system: FXR:RXRa (NR concentration 270 nM, RXRa partner concentration 90 nM)
In short: (§1)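 For binding z-scores, the reference was random background probes on custom Agilent 4×180K protein-binding microarrays. These arrays were incubated 1 h with ligand-free nuclear receptor dimers in PBS pH 7.4, 2% milk, 0.02% Triton X-100, 1 mM DTT, 0.2 mg/mL BSA and 0.4 mg/ml salmon testes DNA. Fluorescence was scanned after antibody detection of each partner (one per run) and regression-normalized.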

[2] = test system: LXRa:RXRa (NR concentration 270 nM, RXRa partner concentration 90 nM)
In short: as §1

[3] = test system: LXRa homodimer (NR concentration 270 nM)
In short: as §1

[4] = test system: LXRb:RXRa (NR concentration 270 nM, RXRa partner concentration 90 nM)
In short: as §1

[5] = test system: LXRb homodimer (NR concentration 270 nM)
In short: as §1

[6] = test system: PPARa:RXRa (NR concentration 270 nM, RXRa partner concentration 90 nM)
In short: as §1

[7] = test system: PPARg:RXRa (NR concentration 180 nM, RXRa partner concentration 90 nM)
In short: as §1

[8] = test system: PPARg:RXRa 270nM:90nM, anti-RXR (NR concentration 270 nM, RXRa partner concentration 90 nM)
In short: as §1

[9] = test system: PPARg:RXRa 30nM:10nM, anti-RXR (NR concentration 30 nM, RXRa partner concentration 10 nM)
In short: as §1

[10] = test system: PPARg:RXRa 90nM:30nM, anti-RXR (NR concentration 90 nM, RXRa partner concentration 30 nM)
In short: as §1

**Q.** CCTACTGGGCCAAAAAGGTCATGGATGCCGATAA was tested. Which PBM binding z-score [1] did it give?
**A.** 3.67

**Q.** And the PBM binding z-score [2]?
**A.** 4.35

**Q.** What about the PBM binding z-score [3] of the same sequence?
**A.** 2.1

**Q.** What about the PBM binding z-score [4] of the same sequence?
**A.** 4.13

**Q.** And the PBM binding z-score [5]?
**A.** -0.189

**Q.** And the PBM binding z-score [6]?
**A.** 5.2

**Q.** And the PBM binding z-score [7]?
**A.** 4.16

**Q.** What about the PBM binding z-score [8] of the same sequence?
**A.** 4.82

**Q.** What about the PBM binding z-score [9] of the same sequence?
**A.** 1.68

**Q.** And the PBM binding z-score [10]?
**A.** 3.88

**Q.** TCTCGGAGGACACGAAAGGTCAGGGCTCGACATC was tested. Which PBM binding z-score [1] did it give?
**A.** 3.31

**Q.** What about the PBM binding z-score [2] of the same sequence?
**A.** 3.84

**Q.** What about the PBM binding z-score [3] of the same sequence?
**A.** 3.08

**Q.** And the PBM binding z-score [4]?
**A.** 3.5

**Q.** And the PBM binding z-score [5]?
**A.** 0.0689

**Q.** What about the PBM binding z-score [6] of the same sequence?
**A.** 3.95

**Q.** And the PBM binding z-score [7]?
**A.** 1.6

**Q.** And the PBM binding z-score [8]?
**A.** 2.91

**Q.** And the PBM binding z-score [9]?
**A.** 2.57

**Q.** And the PBM binding z-score [10]?
**A.** 2.76

**Q.** AGAATGAGGTTACCAAAGATCAGGGAAACGCTTG was tested. Which PBM binding z-score [1] did it give?
**A.** 1.86

**Q.** What about the PBM binding z-score [2] of the same sequence?
**A.** 6.59

**Q.** What about the PBM binding z-score [3] of the same sequence?
**A.** -0.00475

**Q.** What about the PBM binding z-score [4] of the same sequence?
**A.** 3.1

**Q.** What about the PBM binding z-score [5] of the same sequence?
**A.** -0.712

**Q.** What about the PBM binding z-score [6] of the same sequence?
**A.** 3.65

**Q.** What about the PBM binding z-score [7] of the same sequence?
**A.** 3

**Q.** And the PBM binding z-score [8]?
**A.** 3.03

**Q.** What about the PBM binding z-score [9] of the same sequence?
**A.** 0.954

**Q.** What about the PBM binding z-score [10] of the same sequence?
**A.** 2.22

**Q.** Which PBM binding z-score [1] does the source give for TAGCCGAGGTCAGATCGGGCCAGTATACGCTATA here?
**A.** 5.46

**Q.** What about the PBM binding z-score [2] of the same sequence?
**A.** 4.26

**Q.** And the PBM binding z-score [3]?
**A.** 0.00263

**Q.** What about the PBM binding z-score [4] of the same sequence?
**A.** 3.74

**Q.** What about the PBM binding z-score [5] of the same sequence?
**A.** 0.611

**Q.** And the PBM binding z-score [6]?
**A.** 4.8

**Q.** What about the PBM binding z-score [7] of the same sequence?
**A.** 3.14

**Q.** And the PBM binding z-score [8]?
**A.** 3.56

**Q.** What about the PBM binding z-score [9] of the same sequence?
**A.** 1.05

**Q.** What about the PBM binding z-score [10] of the same sequence?
**A.** 2.17

**Q.** For CCTACTGGACCAAAAAGGTCATTGATGCCGATAA, which PBM binding z-score [1] is on record?
**A.** 3.74

**Q.** What about the PBM binding z-score [2] of the same sequence?
**A.** 4.82

**Q.** What about the PBM binding z-score [3] of the same sequence?
**A.** 4.22

**Q.** And the PBM binding z-score [4]?
**A.** 4.55

**Q.** And the PBM binding z-score [5]?
**A.** 1.28

**Q.** And the PBM binding z-score [6]?
**A.** 4.55

**Q.** What about the PBM binding z-score [7] of the same sequence?
**A.** 2.13

**Q.** What about the PBM binding z-score [8] of the same sequence?
**A.** 3.38

**Q.** What about the PBM binding z-score [9] of the same sequence?
**A.** 1.31

**Q.** And the PBM binding z-score [10]?
**A.** 2.53

**Q.** What does the source list for CCTACTGGGCCAAGGTCATTGTTCAGTCAAAGCA?
**A.** PBM binding z-score [1]: 2.83; PBM binding z-score [2]: 3.04; PBM binding z-score [3]: 1.28; PBM binding z-score [4]: 2.99; PBM binding z-score [5]: -0.347; PBM binding z-score [6]: 4.06; PBM binding z-score [7]: 3.84; PBM binding z-score [8]: 4.26; PBM binding z-score [9]: 1.73; PBM binding z-score [10]: 3.71

**Q.** Which PBM binding z-score [1] does the source give for TCATATAGGTAAACAGGTGAACGTCCGTAAGTTA here?
**A.** 1.03

**Q.** What about the PBM binding z-score [2] of the same sequence?
**A.** 1.3

**Q.** What about the PBM binding z-score [3] of the same sequence?
**A.** 0.422

**Q.** And the PBM binding z-score [4]?
**A.** 1.09

**Q.** And the PBM binding z-score [5]?
**A.** -0.0806

**Q.** And the PBM binding z-score [6]?
**A.** 2.56

**Q.** And the PBM binding z-score [7]?
**A.** 2.7

**Q.** And the PBM binding z-score [8]?
**A.** 3.48

**Q.** And the PBM binding z-score [9]?
**A.** 4.2

**Q.** And the PBM binding z-score [10]?
**A.** 3.9

**Q.** What does the source list for CGTCCCAGGTCAAGGTCAGTGAAAGAGACTCGAA?
**A.** PBM binding z-score [1]: 6.02; PBM binding z-score [2]: 4.67; PBM binding z-score [3]: 1.45; PBM binding z-score [4]: 3.68; PBM binding z-score [5]: 0.553; PBM binding z-score [6]: 5; PBM binding z-score [7]: 4.32; PBM binding z-score [8]: 4.51; PBM binding z-score [9]: 1.14; PBM binding z-score [10]: 3.02

**Q.** For CGAACTAGGTCATCCAGCACAGTGAATACATTGA, which PBM binding z-score [1] is on record?
**A.** 4.05

**Q.** And the PBM binding z-score [2]?
**A.** 2.64

**Q.** What about the PBM binding z-score [3] of the same sequence?
**A.** 0.684

**Q.** And the PBM binding z-score [4]?
**A.** 2.07

**Q.** And the PBM binding z-score [5]?
**A.** 0.124

**Q.** And the PBM binding z-score [6]?
**A.** 4.78

**Q.** And the PBM binding z-score [7]?
**A.** 7.47

**Q.** What about the PBM binding z-score [8] of the same sequence?
**A.** 6.28

**Q.** And the PBM binding z-score [9]?
**A.** 3.93

**Q.** What about the PBM binding z-score [10] of the same sequence?
**A.** 5.81

**Q.** TCTAGTTGGTCACGGAGTTCACACACGACGGGTA was tested. Which PBM binding z-score [1] did it give?
**A.** 1.65

**Q.** What about the PBM binding z-score [2] of the same sequence?
**A.** 2.17

**Q.** And the PBM binding z-score [3]?
**A.** 2.34

**Q.** And the PBM binding z-score [4]?
**A.** 1.88

**Q.** And the PBM binding z-score [5]?
**A.** 0.263

**Q.** And the PBM binding z-score [6]?
**A.** 2.63

**Q.** What about the PBM binding z-score [7] of the same sequence?
**A.** 1.88

**Q.** What about the PBM binding z-score [8] of the same sequence?
**A.** 2.66

**Q.** What about the PBM binding z-score [9] of the same sequence?
**A.** 3.07

**Q.** What about the PBM binding z-score [10] of the same sequence?
**A.** 2.99

**Q.** Which results are given for TCTTGTAGATCAACAGGAGGTTAAGAAGGATCGA?
**A.** PBM binding z-score [1]: 0.614; PBM binding z-score [2]: 0.955; PBM binding z-score [3]: 0.0858; PBM binding z-score [4]: 0.854; PBM binding z-score [5]: -0.55; PBM binding z-score [6]: 1.34; PBM binding z-score [7]: 0.000249; PBM binding z-score [8]: 1.23; PBM binding z-score [9]: 2.58; PBM binding z-score [10]: 1.73

**Q.** How did the PBM binding z-score [1] turn out when TCTAGTTGGACACGGAGGTCACACACGACGGGTA was run?
**A.** 2.81

**Q.** And the PBM binding z-score [2]?
**A.** 2.85

**Q.** What about the PBM binding z-score [3] of the same sequence?
**A.** 2.1

**Q.** And the PBM binding z-score [4]?
**A.** 2.85

**Q.** What about the PBM binding z-score [5] of the same sequence?
**A.** 0.421

**Q.** What about the PBM binding z-score [6] of the same sequence?
**A.** 3.68

**Q.** And the PBM binding z-score [7]?
**A.** 2.46

**Q.** And the PBM binding z-score [8]?
**A.** 3.05

**Q.** What about the PBM binding z-score [9] of the same sequence?
**A.** 3.26

**Q.** And the PBM binding z-score [10]?
**A.** 2.88
